Data published in PubChem BioAssay.
The source made the active and inactive calls.

Key:
[1] = target: Albumin (Bos taurus) (UniProt P02769); assay: compounds binding labelled BSA control protein – biochemical, small-molecule microarray, Alexa647 label, 635/667 nm fluorescence, artefact control for SMM control protein annotation, profiling panel (AID 1118); settings: BSA-A647 binding, fluorescence 635 nm, higher = more signal;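 further: score merges 667 nm emission intensity and signal-to-noise per printed compound spot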
Chain of Albumin (Bos taurus) (P02769 whole entry, looked up): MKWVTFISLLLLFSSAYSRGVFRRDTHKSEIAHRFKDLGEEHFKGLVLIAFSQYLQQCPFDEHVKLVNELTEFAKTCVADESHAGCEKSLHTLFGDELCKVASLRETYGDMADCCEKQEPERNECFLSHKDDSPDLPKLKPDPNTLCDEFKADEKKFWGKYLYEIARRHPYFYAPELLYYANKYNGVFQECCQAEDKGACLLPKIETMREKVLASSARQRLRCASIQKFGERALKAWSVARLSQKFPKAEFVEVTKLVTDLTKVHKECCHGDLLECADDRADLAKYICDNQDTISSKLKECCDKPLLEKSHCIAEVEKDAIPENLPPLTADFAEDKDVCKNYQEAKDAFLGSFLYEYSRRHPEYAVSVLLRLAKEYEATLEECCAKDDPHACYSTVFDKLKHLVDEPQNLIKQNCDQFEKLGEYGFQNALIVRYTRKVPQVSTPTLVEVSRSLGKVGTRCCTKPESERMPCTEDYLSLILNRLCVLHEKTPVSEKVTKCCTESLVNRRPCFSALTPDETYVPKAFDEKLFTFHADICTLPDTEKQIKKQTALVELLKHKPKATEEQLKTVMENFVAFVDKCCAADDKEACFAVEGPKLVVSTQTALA

[2] = probe aXIP binding to arrayed compounds – biochemical, NeuroSMM set, 635/667 nm fluorescence, primary screen (AID 1119); settings: small-molecule microarray, higher = more signal, called active from +8 up or from −8 down;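 further: probe is the protein aXip251-270 applied at 1 µg/mL to compound-printed slides; binding of probe to printed compounds measured as 667 nm fluorescence plus signal to noise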
[3] = probe aNOTCH3 binding on compound microarray – biochemical, small-molecule microarray, 635/667 nm fluorescence, primary screen (AID 1120); settings: higher = more signal;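 further: probe is a biotin-tagged antibody raised against NOTCH3 rather than NOTCH3 protein; score merges spot fluorescence near 667 nm with spot signal to noise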
[4] = probe aNOTCH2 binding on compound microarray – biochemical, small-molecule microarray, 635/667 nm fluorescence, primary screen (AID 1121); settings: higher = more signal;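 further: score merges feature fluorescence read at 667 nm with its signal to noise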
[5] = target: Carbonic anhydrase 2 (Homo sapiens) (UniProt P00918); assay: compounds binding carbonic anhydrase 2 – biochemical, small-molecule microarray, Alexa647-labelled CAII, profiling panel (AID 1122); settings: CAII-A647 binding fluorescence, higher = more signal
[6] = COS7 lysate on small-molecule microarray, probe aHis, 635 nm (AID 1123); settings: COS7 cell lysate, fluorescence, higher = more signal;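 further: z-score combines 667nm fluorescence intensity with signal-to-noise per printed compound spot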
[7] = probe aLAP1 signal on lysate-treated microarray – cell lysate, small-molecule microarray, COS7 lysate, primary screen (AID 1124); settings: probe aLAP1, fluorescence, higher = more signal;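 further: lysate comes from COS7 cells expressing LAP1 and is applied at 0.3 µg/mL; score merges spot fluorescence near 667 nm with signal-to-noise over triplicate slides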
[8] = test system: Sam68 (KHDRBS1); assay: compounds binding KHDRBS1 protein – biochemical, small-molecule microarray, 635 nm fluorescence, primary screen (AID 1125); settings: higher = more signal;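 further: score merges 667 nm channel intensity with signal to noise over triplicate slides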
[9] = test system: Chordin-like protein 2 (CHRDL2); assay: compounds binding chordin-like 2 – biochemical, small-molecule microarray, 635 nm fluorescence, primary screen (AID 1126); settings: fluorescence 635 nm, higher = more signal;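 further: printed compound slides probed with Chrdl2 protein at 4 µg/mL for 1 h at 4 C; score merges 667 nm emission intensity with signal to noise over three replicate slides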
[10] = target: Concanavalin-A (Canavalia ensiformis) (UniProt P02866); assay: compounds binding concanavalin A lectin – biochemical, small-molecule microarray, Alexa647 label, 635 nm, artefact control for SMM control protein annotation, primary screen (AID 1127); settings: ConA-A647 binding fluorescence, higher = more signal;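 further: z combines 667 nm emission intensity with signal-to-noise across three replicate slides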
Chain of Concanavalin-A (Canavalia ensiformis) (P02866 whole entry, looked up): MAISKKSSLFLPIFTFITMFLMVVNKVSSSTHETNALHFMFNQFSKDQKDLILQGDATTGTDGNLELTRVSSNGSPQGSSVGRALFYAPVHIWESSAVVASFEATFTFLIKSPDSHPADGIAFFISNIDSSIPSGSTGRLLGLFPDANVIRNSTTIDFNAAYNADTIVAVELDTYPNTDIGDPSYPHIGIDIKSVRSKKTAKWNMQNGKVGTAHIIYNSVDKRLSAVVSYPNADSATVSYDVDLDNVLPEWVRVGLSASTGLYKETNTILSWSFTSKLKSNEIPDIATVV

[11] = compounds binding Alexa647 anti-His antibody – biochemical, small-molecule microarray, 635 nm fluorescence, artefact control for SMM control protein annotation, primary screen (AID 1128); settings: higher = more signal;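 further: score merges feature fluorescence with signal-to-noise for each printed compound spot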
[12] = test system: Human papillomavirus type 1a E7 protein (residues 1-88); assay: HPV1a E7 small-molecule binders, primary screen, biochemical, small-molecule microarray, residues 1-88, 635 nm (AID 1129); settings: small-molecule microarray binding, fluorescence 635 nm; higher = more signal
[13] = target: Focal adhesion kinase 1 (Homo sapiens) (UniProt Q05397); assay: PTK2 protein binding on printed compound slides – biochemical, small-molecule microarray, 635/667 nm fluorescence, BSA, DTT, primary screen (AID 1130); settings: 635 nm fluorescence, higher = more signal;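 further: composite of spot emission at 667 nm and signal to noise over triplicate slides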
Chain of Focal adhesion kinase 1 (Homo sapiens) (Q05397 whole entry, looked up): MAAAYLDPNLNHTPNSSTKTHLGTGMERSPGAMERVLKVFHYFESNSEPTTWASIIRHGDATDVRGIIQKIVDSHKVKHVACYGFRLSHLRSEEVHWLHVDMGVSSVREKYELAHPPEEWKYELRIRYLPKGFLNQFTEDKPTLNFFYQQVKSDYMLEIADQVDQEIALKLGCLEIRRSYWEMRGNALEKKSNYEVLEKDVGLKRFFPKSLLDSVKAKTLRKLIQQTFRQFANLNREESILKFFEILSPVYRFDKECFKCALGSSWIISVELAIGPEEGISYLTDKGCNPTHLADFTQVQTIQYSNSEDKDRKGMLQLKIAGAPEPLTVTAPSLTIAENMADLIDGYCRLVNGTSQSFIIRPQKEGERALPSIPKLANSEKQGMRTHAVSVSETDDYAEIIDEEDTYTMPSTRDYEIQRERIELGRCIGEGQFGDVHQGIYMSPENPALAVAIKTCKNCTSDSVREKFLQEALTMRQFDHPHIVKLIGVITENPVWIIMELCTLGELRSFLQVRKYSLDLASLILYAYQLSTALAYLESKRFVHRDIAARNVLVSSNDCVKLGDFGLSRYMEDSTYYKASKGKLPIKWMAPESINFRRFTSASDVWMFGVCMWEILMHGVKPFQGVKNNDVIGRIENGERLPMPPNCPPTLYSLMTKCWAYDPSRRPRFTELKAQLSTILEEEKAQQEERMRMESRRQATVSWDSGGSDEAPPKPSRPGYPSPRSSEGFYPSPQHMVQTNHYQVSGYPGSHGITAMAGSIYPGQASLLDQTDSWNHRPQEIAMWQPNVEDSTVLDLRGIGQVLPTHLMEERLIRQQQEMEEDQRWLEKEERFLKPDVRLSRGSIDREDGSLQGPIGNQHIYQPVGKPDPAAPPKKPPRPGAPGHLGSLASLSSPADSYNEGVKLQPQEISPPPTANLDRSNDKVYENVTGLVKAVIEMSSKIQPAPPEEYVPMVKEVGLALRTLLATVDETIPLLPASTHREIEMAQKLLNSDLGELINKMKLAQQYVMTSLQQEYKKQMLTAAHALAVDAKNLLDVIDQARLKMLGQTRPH

[14] = test system: Fibrinogen (Alexa647-labelled); assay: Alexa647-fibrinogen binding to printed small molecules – biochemical, small-molecule microarray, 635/667 nm fluorescence, artefact control for SMM control-protein annotation, profiling panel (AID 1131); settings: fibrinogen-A647 binding fluorescence, higher = more signal;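 further: z-score merges 667 nm fluorescence with per-spot signal-to-noise over triplicate slides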
[15] = target: Follistatin (Homo sapiens) (UniProt P19883); assay: FST protein binding to printed compounds – biochemical, small-molecule microarray, 635/667 nm fluorescence, primary screen (AID 1132); settings: 635 nm fluorescence, higher = more signal
Chain of Follistatin (Homo sapiens) (P19883 whole entry, looked up): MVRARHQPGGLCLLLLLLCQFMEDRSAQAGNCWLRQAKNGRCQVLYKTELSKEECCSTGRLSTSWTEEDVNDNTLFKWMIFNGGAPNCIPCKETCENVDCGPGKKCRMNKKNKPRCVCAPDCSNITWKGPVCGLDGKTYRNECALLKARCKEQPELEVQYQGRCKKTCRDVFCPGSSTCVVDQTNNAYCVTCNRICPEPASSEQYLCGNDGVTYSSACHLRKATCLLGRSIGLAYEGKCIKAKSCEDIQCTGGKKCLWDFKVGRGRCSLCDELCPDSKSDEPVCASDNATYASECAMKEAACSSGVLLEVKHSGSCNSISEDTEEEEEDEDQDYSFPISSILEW

[16] = target: Fibroblast growth factor 2 (Homo sapiens) (UniProt P09038); assay: basic fibroblast growth factor binding to printed compounds – biochemical, small-molecule microarray, 635/667 nm fluorescence, primary screen (AID 1133); settings: FGF2, fluorescence 635/667, higher = more signal
Chain of Fibroblast growth factor 2 (Homo sapiens) (P09038 whole entry, looked up): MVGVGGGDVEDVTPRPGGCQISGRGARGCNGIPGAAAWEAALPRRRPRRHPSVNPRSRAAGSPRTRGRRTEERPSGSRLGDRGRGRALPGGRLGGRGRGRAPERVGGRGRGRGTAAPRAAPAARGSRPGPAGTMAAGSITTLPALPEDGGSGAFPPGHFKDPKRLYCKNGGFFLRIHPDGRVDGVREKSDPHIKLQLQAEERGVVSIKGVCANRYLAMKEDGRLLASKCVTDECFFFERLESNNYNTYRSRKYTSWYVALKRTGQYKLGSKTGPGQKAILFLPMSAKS

[17] = JC-1 mitochondrial potential readout, lung cancer cells – cell-based, A549, JC-1 fluorescence, basal, 24 h, 100 nL, profiling panel (AID 1138); settings: higher = more signal;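 further: A549 lung adenocarcinoma cells under basal conditions with no added stimulus; test concentration not given here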
[18] = test system: Lefty1; assay: Lefty1 protein binding to printed compounds – biochemical, small-molecule microarray, 635/667 nm fluorescence, primary screen (AID 1139); settings: fluorescence 635/667, higher = more signal
[19] = test system: wheat germ agglutinin (Triticum aestivum), Alexa647-labelled; assay: Alexa647-WGA lectin binding to printed small molecules – biochemical, small-molecule microarray, 635/667 nm fluorescence, artefact control for SMM control-protein annotation, profiling panel (AID 1140); settings: WGA-A647 binding, 635 nm fluorescence, higher = more signal;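 further: score merges 667 nm feature emission with signal to noise over triplicate slides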
[20] = target: Luciferin 4-monooxygenase (Photinus pyralis) (UniProt P08659); assay: inhibition of purified Photinus pyralis luciferase – biochemical, luminescence, purified enzyme, 2006 set, primary screen (AID 1141); settings: purified firefly luciferase, SteadyGlo luminescence, 30 min; higher = more signal, called active from +8 up or from −8 down;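 further: cell-free assay with purified firefly luciferase at 100 ng per well in PBS; test concentration not given here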
Chain of Luciferin 4-monooxygenase (Photinus pyralis) (P08659 whole entry, looked up): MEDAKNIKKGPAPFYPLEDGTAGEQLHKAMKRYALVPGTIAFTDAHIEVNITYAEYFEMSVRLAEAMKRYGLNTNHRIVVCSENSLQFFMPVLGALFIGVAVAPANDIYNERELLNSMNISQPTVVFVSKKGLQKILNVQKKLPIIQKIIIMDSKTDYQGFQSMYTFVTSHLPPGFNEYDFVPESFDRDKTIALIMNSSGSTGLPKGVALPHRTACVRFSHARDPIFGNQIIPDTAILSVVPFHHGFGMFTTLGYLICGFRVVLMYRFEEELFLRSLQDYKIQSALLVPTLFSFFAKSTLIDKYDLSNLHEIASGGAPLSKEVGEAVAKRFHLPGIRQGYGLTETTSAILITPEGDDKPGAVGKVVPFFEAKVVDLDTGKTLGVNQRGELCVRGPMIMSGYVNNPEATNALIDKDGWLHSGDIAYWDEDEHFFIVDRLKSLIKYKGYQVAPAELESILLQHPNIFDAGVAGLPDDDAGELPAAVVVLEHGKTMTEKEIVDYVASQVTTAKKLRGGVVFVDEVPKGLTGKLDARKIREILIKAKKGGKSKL

SMILES | composite z-score [1] | composite Z-score [2] | composite z-score [3] | composite z-score [4] | composite z-score [5] | composite z-score [6] | composite z-score [7] | composite z-score [8] | composite z-score [9] | composite z-score [10] | composite z-score [11] | composite z-score [12] | composite z-score [13] | composite z-score [14] | composite z-score [15] | composite z-score [16] | z-score [17] | composite z-score [18] | composite z-score [19] | z-score [20]
COC(=O)[C@@]1(Cc2ccccc2)[C@H]2c3cc(C(=O)N4CCCC4)n(CC4CC4)c3C[C@H]2CN1C(=O)c1ccccc1 | 0.946 | 1.02 (inactive) | 1.13 | 0.389 | 0.641 | 2.89 | 0.114 | 1.3 | -0.311 | 0.818 | 1.13 | 1.2 | 0.885 | 0.643 | 0.76 | -0.031 | -0.641 | 0.206 | 0.847 | 1.42 (inactive)
C#CCNC(=O)[C@H](Cc1ccccc1)NC(=O)CCC(=O)O | -1.09 | 1.42 (inactive) | -0.262 | -0.161 | -0.124 | -0.301 | 0.236 | -1.74 | -0.471 | -1.83 | -1.08 | -0.912 | -0.318 | -1.74 | -1.69 | -0.246 | -0.68 | -0.804 | -1.19 | 0.0223 (inactive)
CC(C)(C)OC(=O)CC[C@@]1(C(=O)NCCN2CCOCC2)N=C(c2ccc(OCCCO)cc2)O[C@@H]1c1ccccc1N=[N+]=[N-] | 0.641 | 0.393 (inactive) | 0.375 | 0.103 | 0.742 | 1.81 | 0.0412 | 1.33 | 0.178 | 0.289 | 0.22 | 1.2 | 1.21 | 0.554 | 1.18 | -0.156 | 1.26 | -0.0836 | 0.0832 | -9.63 (active)
C=C(CCCC)C(=O)CC[C@H](OC(C)=O)c1cccc(OCCO)c1 | -1.33 | -0.126 (inactive) | -0.224 | -0.205 | -0.361 | -0.0995 | -0.186 | -0.11 | -1.14 | -0.502 | -0.393 | -0.755 | 0.5 | -1.29 | -0.732 | -0.546 | -0.299 | -0.492 | -0.881 | 0.0336 (inactive)
O=C1O[C@H](c2ccccc2)[C@H](c2ccccc2)N2[C@H]1[C@@H](C(=O)O)[C@]1(C(=O)Nc3ccc(C#CCCO)cc31)[C@H]2c1ccc(O)cc1 | 0.279 | 0.0575 (inactive) | -0.0014 | -0.0467 | 0.501 | 0.651 | 0.514 | 0.0673 | -0.823 | -0.161 | 0.0887 | 0.0227 | 0.724 | -0.862 | 0.771 | -0.317 | 1.07 | -0.279 | 0.349 | -1.72 (inactive)
COc1ccc(C(=O)Nc2ccc(CN3C(=O)[C@@]4(O[C@@H](CCO)[C@H]([Si](C)(C)c5ccc(OC)cc5)[C@H]4C)c4ccccc43)cc2)cc1 | -0.338 | 0.673 (inactive) | 0.0034 | -0.0999 | 0.531 | 0.81 | 0.292 | 1.3 | 0.959 | 1.14 | 1.42 | 0.97 | -0.0228 | 0.673 | 1.37 | 1.55 | -1.49 | 1.45 | 0.559 | -0.555 (inactive)
CN1C(=O)C2C=CC(C(O)Cc3ccccc3)N(Nc3ccccc3)C2C1=O (stereo not given) | 0.554 | -0.193 (inactive) | -0.0311 | -0.0196 | 0.589 | 3.06 | -0.333 | -0.0158 | -0.513 | 0.672 | 1.61 | 0.257 | 0.385 | 0.944 | 0.27 | -0.408 | -0.375 | -0.0697 | 1.12 | -0.492 (inactive)
CC1CC/C=C\[C@H]2OC34C=CCN(C(C)(C)C)C(=O)[C@H]3N(CCCCCCO)C(=O)[C@@H]4C2C(=O)O1 (stereo not given in full) | -0.805 | -0.358 (inactive) | -0.295 | -0.114 | 0.932 | 0.178 | 0.843 | -0.281 | -1.07 | -0.239 | 1.65 | -0.572 | -0.61 | -0.988 | -0.49 | -0.635 | 0.699 | -0.349 | -0.872 | -0.939 (inactive)
C[N+](C)(C)CCCC[C@@H]1NC(=O)[C@@H]2C[C@H](C(=O)NCCCCCN)[C@H](c3cccc(OCCO)c3)N2C1=O | 0.924 | 0.0926 (inactive) | -0.0744 | 0.0292 | 0.832 | 2.08 | -0.207 | 1.32 | -0.633 | 0.929 | 0.758 | 0.935 | 0.103 | 0.978 | 0.597 | 0.175 | 0.809 | 0.161 | 1.07 | -1.25 (inactive)
C=CCNC(=O)[C@H]1[C@@H]2C(=O)O[C@@H](c3ccccc3)[C@@H](c3ccccc3)N2[C@@H](c2ccc(OCCO)cc2)[C@]12C(=O)N(C(=O)OCCOC)c1ccccc12 | 0.262 | 0.108 (inactive) | 0.199 | -0.0964 | 0.381 | 1.99 | 0.503 | 1.3 | 0.176 | 1.14 | 2.75 | 1.25 | 0.389 | 0.962 | 1.33 | 1.53 | -0.134 | 0.807 | 0.789 | 0.122 (inactive)
COc1ccc(C(O)C2C=CC3C(=O)N(c4ccccc4)C(=O)C3N2Nc2ccccc2F)cc1OCc1ccccc1 (stereo not given) | 1.01 | 1.22 (inactive) | 0.837 | 0.114 | 0.51 | 2.04 | -0.0892 | 1.31 | -0.175 | 1.13 | 0.981 | 1.22 | 1.37 | 0.991 | 0.634 | -0.179 | 0.383 | -0.454 | 1.18 | -0.237 (inactive)
